This is an account of results in PubChem BioAssay (NCI).

About 83,000 compounds went through this panel and 20% of them were active in at least one assay; those are over-represented in the sample as a whole.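 Results are percent growth after 48 hours of single-concentration exposure. 100 means growth as in untreated cells, lower positive values show inhibition; negative values down to -100 show cell death.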 Unmarked numbers belong to inactive results. Activity calls are given as the source filed them. The calls were made as follows: active = growth percent below 10; inactive = the rest.

Holding throughout (test): NCI-60 one-dose screen, 48 h (100 = growth as untreated, 0 = no growth, -100 = all killed)
Details in all cases: 10 µM

Test [1] deals with T-47D breast.
The test system of test [2] is BT-549 breast.
Test [3] relates to MDA-MB-435 melanoma.
Test [4] deals with SW-620 colon.
In test [5] the test system is MCF7 breast.
The test system of test [6] is HCT-116 colon.
For test [7], the system named is HCC-2998 colon.
Test [8] has as its system KM12 colon.
Test [9] deals with MDA-MB-468 breast.

For `Cc1ccc(-c2cc(C(=O)N=Nc3c(O)[nH]c4ccccc34)c3ccccc3n2)cc1`, the growth in test [1] was 43.8%; in [2] it was 34.5%; in [3], 5.71% (active); in test [4], 8.14% (active); in test [5], 6.61% (active); in [6], -15.8% (active). For the same compound, the results for the growth in test [7], in test [8] and in test [9] were 48.4%, 23.9% and 26.3%, respectively.

Take `O=C(CSc1ccc(-c2ccc(Cl)cc2)nn1)Nc1ccc(Cl)c(C(F)(F)F)c1`: the growth was 58.3% in test [1]; 74.6% in [2]; 0.967% (active) in [3]; 36% in test [4]; 31.5% in test [5]; 50.7% in [6]. Further, the growth was 69.5% in test [7], 43.3% in [8] and 16.5% in test [9].

With `O=C(CSc1nnc(-c2ccc3nc(-c4ccccc4)[nH]c3c2)o1)Nc1ccc(Cl)cc1`, the growth was 23.8% in [1]; 55% in test [2]; 40.2% in test [3]; 66.8% in [4]; 16.3% in test [5]; 36.4% in test [6]. Moreover, the growth is 22.2% in test [7], 33% in [8] and 55.8% in test [9].

Consider `CCOC(=O)CNC(=O)CN(Cc1ccccc1)C(=O)[C@@]1(C)CCC[C@]2(C)[C@H]3C[C@H]4C(C(C)C)=C[C@]3(CC[C@H]21)[C@@H]1C(=O)OC(=O)[C@@H]14`, for which the growth in test [1] is 67.4%; in test [2], 76.2%; in test [3], 78.5%; in test [4] it was 79.4%; in [5], 30.7%; in test [6] it was 37.4%. In addition, the growth in [7] was 69.6%; in test [8], 53%; in [9], 48.9%.

`CC(=O)c1cc(C(=O)c2ccc3c(c2)NC(=O)CO3)n2ccc3ccccc3c12`: the growth in test [1] is 75.3%; in test [2], 78.3%; in [3] it was 80.5%; in test [4] it was 93.1%; in test [5], 64%; in test [6], 45%. The growth in test [7] was 87.8%; in test [8], 51.5%; in test [9], 50%.

With `CCCCOc1ccc(Nc2nc3ccccc3nc2Nc2ccc(OCCCC)cc2)cc1`, the growth in test [1] was 79%; in test [2] it was 104%; in test [3], 88.4%; in test [4], 96.3%; in test [5], 75.3%; in test [6] it was 49%. Moreover, the figures for the growth in test [7], in test [8] and in test [9] were 106%, 86.8% and 73.8%, respectively.

In the case of `CCCn1c(=O)c2[nH]c(-c3ccc(OCc4nc5ccc(C)cc5[nH]4)cc3)nc2n(CCC)c1=O`, the growth in test [1] was -13.2% (active); in [2] it was 36.3%; in [3], 49.1%; in test [4], 27.5%; in [5] it was 17.6%; in test [6], 14.6%. The growth in test [7] was 61.6%; in test [8] it was 69.7%; in [9] it was 16.7%.

`Cc1cc(C)cc(Oc2cccc(-c3c(C)nnn3C3CCN(CCN(C)C)CC3)n2)c1`: the growth was 24.8% in test [1]; 9.68% (active) in test [2]; 20.7% in test [3]; 45.9% in test [4]; 6.99% (active) in test [5]; 15.2% in test [6]. Further, the growth in test [7] was 0.234% (active); in [8], 37%; in test [9], -20.2% (active).

On to `Cc1ccc(-c2nc(Nc3ccccc3C(=O)O)c3ccccc3n2)cc1`, for which the growth in test [1] is 10.7%; in test [2], -23.5% (active); in test [3], 23.4%; in test [4], 14.5%; in test [5], 7.7% (active); in test [6] it was 6.7% (active). Moreover, the growth in test [7] was 5.44% (active); in test [8], 8.37% (active); in [9], -26.9% (active).

With `O=C1Nc2ccc(Cl)cc2/C1=C/c1cccc(OCc2ccccc2)c1`, the growth is 12.5% in [1]; 41.9% in test [2]; 35.4% in test [3]; 45.4% in [4]; 9.65% (active) in [5]; 17% in [6]. Also, the results for the growth in test [7], in test [8] and in [9] were 50.6%, 38.9% and -10.2% (active), respectively.

As to `COc1ccc(C=CC(=O)c2ccc(-n3c(C)nc4c(cnn4-c4ccccc4)c3=O)cc2)cc1`, the growth is 34.7% in test [1]; 45% in [2]; 11.2% in [3]; 75.1% in test [4]; 8.3% (active) in test [5]; 9.71% (active) in [6]. The figures for the growth in [7], in test [8] and in test [9] were 86.8%, 31.6% and 11.3%, respectively.

For `O=C(CN1CCN(c2ncnc3c2cnn3-c2ccccc2)CC1)Nc1nncs1`, the growth in [1] is 27.9%; in test [2], -85.9% (active); in test [3] it was 7.14% (active); in [4], -23.9% (active); in [5], 16.1%; in test [6] it was 8.23% (active). The growth was 59.7% in test [7], 4.55% (active) in [8] and -39.8% (active) in [9].

For `Cc1noc2c(Cc3ccccc3)nn(CC(=O)N/N=C/c3ccc(Br)cc3)c(=O)c12`, the growth in test [1] was 8.11% (active); in test [2], 87.2%; in [3], 70.2%; in test [4], 54.6%; in test [5], 45.4%; in test [6], 24.7%. The values for the growth in [7], in test [8] and in [9] were 85.3%, 73.8% and 78.1%, respectively.

As to `Cc1nc2c(cnn2-c2ccccc2)c(=O)n1-c1ccc(NC(=O)c2ccc(F)cc2)cc1`, the growth in [1] is 18%; in test [2] it was 46%; in test [3], 53.8%; in [4], 76.5%; in test [5] it was 35.8%; in test [6] it was 48.3%. In addition, the growth in test [7] was 79.9%; in test [8], 64.1%; in test [9] it was 14.5%.
